The record followed here is PubChem BioAssay AID449762 (Southern Research Specialized Biocontainment Screening …, 2010).

The whole screen tested about 330,000 compounds, of which about 1,900 (0.58%) were called active. Not shown: some 4% with an inconclusive outcome. Rule as the data show it: inconclusive = inhibition above about 70% without an active follow-up result; inactive = below that. The list is a sample of the results. Entries with a potency or affinity are not part of this list.

A short description of this experiment: M. tuberculosis growth inhibition, HTS (AID 449762).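 Also: bacterial growth assessed after seven days of incubation.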 As to conditions: M. tuberculosis H37Rv growth inhibition, 7H9 media; at 25 µM; stronger effect = higher value.
The term inhibition denotes the drop in the measured response relative to a control, in per cent. With `O=C(NC(=S)Nc1ccc2[nH]c(=O)[nH]c2c1)c1ccccc1F`, the inhibition was -4.55% (inactive).

As for `Clc1ccc2c(c1)C(OC1CN3CCC1CC3)c1ccccc1CS2` (centres undefined), the inhibition is 9.17% (inactive).

`Brc1ccc2c(c1)C(C1=NCCN1)c1ccccc1CS2` (centres undefined): the inhibition is 0.75% (inactive).

With `CN(C)/N=C/c1c(O)ccc2ccccc12`, the inhibition is 27.8% (inactive).

As to `NC(=S)N/N=C/c1c(O)ccc2ccccc12`, the inhibition was -0.33% (inactive).

As for `CCCN(CCC)C(=O)c1ccc2nc(-c3ccc(OC)c(OC)c3)c(-c3ccc(OC)c(OC)c3)nc2c1`, the inhibition is -2.59% (inactive).

With `CC1CCCN(C(=O)Cc2cccc3ccccc23)C1` (centres undefined), the inhibition was 7.05% (inactive).

`CCN(c1ccccc1)S(=O)(=O)c1cccc(C(=O)Nc2ccc(C)cn2)c1`: the inhibition was -11.7% (inactive).

Turning to `COc1cccc(-c2cccc(NC(=O)C3CCN(C4CCOCC4)CC3)c2)c1`, the inhibition was 6.63% (inactive).

In the case of `O=C1C2C(C(=O)N1/N=C/c1ccc(N3CCCCC3)o1)C1C=CC2C12CC2` (centres undefined), the inhibition was 6.38% (inactive).

For the compound `Cc1ccc(/C=N/N2C(=O)C3C(C2=O)C2C=CC3C23CC3)o1` (centres undefined), the inhibition was -4.61% (inactive).

On to `CC(C)(C)n1nnnc1C(c1ccc(Cl)cc1)N1CCCc2ccccc21` (centres undefined), for which the inhibition was -4.81% (inactive).

Regarding `N#C/C(=N\Nc1ccccc1)C(N)=S`, the inhibition was 2.54% (inactive).

As for `N#C/C(=N\Nc1ccc(Cl)cc1)C(N)=S`, the inhibition is 59.5% (inactive).

For `Cn1c(NN=O)nc2ccccc21`, the inhibition was 0.37% (inactive).

For `Cc1ccc(C)c(N=Nc2nc3ccccc3n2C)c1`, the inhibition is -4.4% (inactive).

Regarding `CCCCCc1ccc(-c2cn(CN3C(=O)c4ccccc4C3=O)nn2)cc1`, the inhibition was -0.74% (inactive).

Turning to `COC(=O)c1cc(COC(=O)c2ccc3ccccc3n2)oc1C`, the inhibition is 5.66% (inactive).

`CCc1cccc(NC(=O)Cc2ccc([N+](=O)[O-])cc2)c1`: the inhibition is -1.32% (inactive).

For the compound `O=C(Cc1ccc([N+](=O)[O-])cc1)Nc1ccc(Cl)cc1`, the inhibition was -3.64% (inactive).

On to `Fc1ccc(CSc2ccc3nnc(-c4cccnc4)n3n2)cc1`, for which the inhibition was -5.63% (inactive).

Regarding `Cn1c(-c2ccc(=O)[nH]c2)nc2ccccc21`, the inhibition was -2.91% (inactive).

As for `COC(=O)CC(NC(=O)c1ccco1)c1cccc2ccccc12` (centres undefined), the inhibition was -11% (inactive).

In the case of `C[C@]12CC[C@@H]3c4ccc(O)cc4CC[C@H]3[C@@H]1CC[C@@H]2OC(=O)CCC(=O)O`, the inhibition was 5.59% (inactive).

With `CC(=O)O[C@H]1CC[C@H]2[C@@H]3CCc4cc(O)ccc4[C@H]3CC[C@]12C`, the inhibition was 3.79% (inactive).

With `COc1ccc(/C=N/NC(=O)c2nonc2C)cc1`, the inhibition is 5.08% (inactive).

Take `COc1ccc(CCNC(=O)CSc2nn(-c3ccccc3)c(=S)s2)cc1`: the inhibition is -1.49% (inactive).

Regarding `COc1ccc(C(=O)N(Cc2ccco2)C(C(=O)NC2CCCC2)c2ccc(O)cc2)cc1OC` (centres undefined), the inhibition was -4.43% (inactive).

For `O=C(NC1CCCCC1)C(c1ccc2ncccc2c1)N(Cc1ccc2c(c1)OCO2)C(=O)c1cccs1` (centres undefined), the inhibition is 7% (inactive).

As for `COc1cc(C(=O)Nc2ccc3nc4n(c(=O)c3c2)CCCC4)ccc1Br`, the inhibition is 0.83% (inactive).

Consider `O=[N+]([O-])c1ccc(CN2CCCCCC2)s1`, for which the inhibition was -2.04% (inactive).

For `O=[N+]([O-])c1ccc(N2CCN(Cc3ccccc3)CC2)s1`, the inhibition is 62.1% (inactive).

For the compound `CC(=O)N(CC1CCCO1)c1nnc(-c2cnccn2)s1` (centres undefined), the inhibition was -7.32% (inactive).

In the case of `CCOC(=O)C[N+](C)(C)CCOC1CC2CCC1(C)C2(C)C` (centres undefined), the inhibition was 0.01% (inactive).

With `CCCOC(=O)C[N+](C)(C)CCOC1CC2CCC1(C)C2(C)C` (centres undefined), the inhibition is -2.27% (inactive).

Turning to `CCN(CC)c1ccc(C=NCCNS(=O)(=O)c2ccc(C)cc2)cc1`, the inhibition was -5.21% (inactive).

Turning to `CCOc1cc(/C=C2\COc3ccccc3C2=O)ccc1OCC(=O)N(C)C`, the inhibition is 36.2% (inactive).

Consider `CCOc1cc(/C=N/Nc2nc3ccccc3[nH]2)cc(Br)c1OCC(=O)N(C)C`, for which the inhibition is 54.1% (inactive).

Turning to `Nn1c(SCC(=O)Nc2ccccc2)nnc1C1CCCCC1`, the inhibition is -4.13% (inactive).

Consider `CCO[C@H]1OC(C(=O)NC2CC2)=C[C@@H](c2csc3ccccc23)[C@@H]1CCCO`, for which the inhibition was 2.79% (inactive).

On to `O=C(CC1C(=O)NCCN1Cc1c(F)cccc1Cl)NC1CCCC1` (centres undefined), for which the inhibition was -8.1% (inactive).

On to `O=[N+]([O-])c1cc(Cl)ccc1N1CCN(c2cccc(C(F)(F)F)c2)CC1`, for which the inhibition was 12% (inactive).

`CN(C)CCCN(C(=O)c1ccc(S(=O)(=O)N2CCc3ccccc32)cc1)c1nc2ccc(Cl)cc2s1`: the inhibition is 6.05% (inactive).

Consider `CN(C)CCCN(C(=O)c1ccc(S(=O)(=O)N2CCc3ccccc32)cc1)c1nc2ccc(F)cc2s1`, for which the inhibition is 2.5% (inactive).

Consider `COc1ccccc1NC(=S)N(Cc1ccc(C(=O)O)cc1)Cc1ccc(OC)c(OC)c1`, for which the inhibition is 1.31% (inactive).

As for `O=C(NCc1n[nH]c(=S)n1-c1ccc(F)cc1)c1ccc(S(=O)(=O)N2CCCCC2)cc1`, the inhibition was 0.39% (inactive).

As to `Cc1ccc(CNC(=O)c2ccc(Cn3cc(-c4ccc(C)cc4)nc3-c3ccncc3)cc2)cc1`, the inhibition is 8.49% (inactive).

On to `CCCNC(=O)c1ccc(Cn2cc(-c3ccc(OC)cc3)nc2C(C)N)cc1` (centres undefined), for which the inhibition is -9.06% (inactive).

As for `O=C(NCCc1ccccc1Cl)C1CCC(=O)N(C2CCCCCC2)C1` (centres undefined), the inhibition was 4.37% (inactive).

In the case of `COc1cc(OC)cc(C(=O)NCCSC2CCCCC2)c1`, the inhibition is 1.7% (inactive).

On to `C=CCc1ccccc1OCC(O)CN1CCN(c2ccc(C)cc2)CC1` (centres undefined), for which the inhibition is 8.24% (inactive).

`COC(=O)c1ccccc1C(=O)N(Cc1cccnc1)CC1CCCN(C2CCCCC2)C1` (centres undefined): the inhibition is 2.83% (inactive).

For `O=C(c1cc2ccccc2[nH]1)N(Cc1cccnc1)CC1CCCN(C2CCCCC2)C1` (centres undefined), the inhibition was 58% (inactive).

In the case of `CCN(C(=O)c1ccccc1F)c1nc(-c2ccc(OC)cc2)cs1`, the inhibition was 5.39% (inactive).

Regarding `CCc1c(C)c2ccc(OCC(N)=O)cc2oc1=O`, the inhibition was 4.28% (inactive).

With `CCOC(=O)CCc1c(C)c2ccc(OCC(=O)OC(C)C)cc2oc1=O`, the inhibition was 26.9% (inactive).

Turning to `COCCCNc1nc2cc(OC)c(OC)cc2c2nc(-c3ccccc3)nn12`, the inhibition was 13% (inactive).

Take `CCN(CC)CCCNc1nc2ccccc2c2nc(-c3ccncc3)nn12`: the inhibition was -0.63% (inactive).

Consider `CCCCCCCCCCCC(=O)N1CC(=O)NC(=O)C1`, for which the inhibition is -0.85% (inactive).
